Test results published in PubChem BioAssay (NCATS).
Inconclusive results are not listed. Activity calls are given as the source filed them. Unless noted, calls come from the whole dose curve; as a rule, active = well fitted curve in the direction sought with a large enough effect; inconclusive = small, poorly fitted or top-dose-only effect, or another doubt; inactive = no such curve, though single readings can be large; an effect the other way counts as inactive or inconclusive.

What was measured:
[1] = Cell Viability - BJ (AID 421; calls by dose curve;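 note: potency is the fitted concentration of half-maximal effect; cells exposed to compound for 40 hours at 37 °C before readout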); details: BJ fibroblast viability, qHTS
How it was run: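 Cytotoxicity in human BJ foreskin fibroblasts is scored as loss of cellular ATP after a 40-hour exposure, measured by luciferase luminescence. Controls are DMSO and 100 uM tamoxifen.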

[2] = Cell Viability - Jurkat (AID 426;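 active = dose-dependent loss of cell ATP signal giving a full or clear fitted curve, ranked by lower potency value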;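 note: potency is the fitted concentration of half-maximal effect; cells exposed to compound for 40 hours at 37 °C before ATP read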); details: qHTS
How it was run: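 Luminescent ATP read-out (CellTiter-Glo, 20 min at room temperature) after 40 hr compound exposure at 37 °C of Jurkat E6-1 cells, 5000/well. Decreased ATP taken as cytotoxicity; AC50 from standard Hill equation.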

[3] = Cell Viability - Hek293 (AID 427;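 active = compounds whose dose-response curve shows a full or clear partial loss of cell viability, called from curve shape rather than a numeric limit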;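 note: potency is the fitted concentration of half-maximal effect; cells exposed to compound for 40 hours at 37 °C before reading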); details: qHTS
How it was run: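 qHTS, human embryonic kidney (adenovirus-transformed) cells; 40 hr cpd, 37 °C; CellTiter-Glo ATP luminescence. Norm: DMSO = 0, 100 uM tamoxifen = 100% inhibition. Hill-fit AC50.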

[4] = Cell Viability - HepG2 (AID 433; calls by dose curve;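 note: potency is the fitted concentration of half-maximal effect; potency for ATP loss meaning cytotoxicity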); details: qHTS
How it was run: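 HepG2 hepatocellular carcinoma cells (1500/well) were treated with compounds for 40 h at 37 °C in complete medium; intracellular ATP was read by CellTiter-Glo luminescence. Data were normalized to DMSO and 100 uM tamoxifen, and AC50 came from Hill fits.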

[5] = Cell Viability - MRC5 (AID 434; calls by dose curve;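 note: potency is the fitted concentration of half-maximal effect; potency reflects cytotoxicity seen as loss of intracellular ATP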); details: MRC5 lung fibroblast viability, qHTS
How it was run: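 AC50 values come from Hill-equation fits of intracellular ATP loss, measured by CellTiter-Glo luminescence. Normal lung fibroblasts (MRC5) had 40 hr compound treatment at 37 C, normalized between DMSO and 100 uM tamoxifen.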

[6] = Cell Viability - SK-N-SH (AID 435; calls by dose curve; note: potency is the fitted concentration of half-maximal effect); details: SK-N-SH neuroblastoma cell viability qHTS
How it was run: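 SK-N-SH human neuroblastoma cells (1500/well) were exposed to compounds in complete medium for 40 h at 37 °C, and intracellular ATP was then measured by CellTiter-Glo luminescence. AC50 was taken from Hill fits, normalized to DMSO and 100 uM tamoxifen.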

[7] = target: Mitogen-activated protein kinase 10 (Mus musculus) (UniProt Q61831); assay: JNK3 AlphaScreen Assay (AID 530; active = well fitted curve in either direction with a large enough effect, not every such curve was filed as active;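 note: kinase came from lysate of stimulated human HepG2 cells; signal reports phosphorylation of biotinylated GST-cJun 1-79 at Ser73 with 10 µM ATP; % is set by controls: 0 for no effect and ±100 for the full control effect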)
How it was run: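 Kinase buffer: 20 mM Tris-HCl pH 7.6, 10 mM MgCl2, 1 mM DTT, 0.1 mM Na3VO4, 0.01% Tween-20; ATP 10 uM. Substrate biotin-GST-cJun(1-79), enzyme from activated HepG2 lysates. Detection by Ser73 phospho-antibody AlphaScreen.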

[8] = Cell Viability - N2a (AID 540); details: N2a mouse neuroblastoma cell viability; at 92.2 µM (top of the series);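 note: plate controls were DMSO alone for no effect and tamoxifen control for full effect; nearly all actives have a fitted effect of over 45% in size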
How it was run: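 N2a mouse neuroblastoma, 1500 cells/well, 5 hr settle; compound 40 hr, 37 °C; CellTiter-Glo 20 min RT; luminescence; Hill-fit AC50.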

[9] = Cell Viability - NIH 3T3 (AID 541); details: NIH 3T3 cell viability, qHTS; at 92.2 µM (top of the series);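 note: plate controls were DMSO alone for no effect and tamoxifen positive control for full effect; nearly all actives have a fitted effect of over 25% in size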
How it was run: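 qHTS format; 40 hr compound exposure, 37 °C; CellTiter-Glo luminescence (cellular ATP) read-out after 20 min at RT. Decrease in ATP = cytotoxicity; AC50 from standard Hill fit.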

[10] = Cell Viability - HUV-EC-C (AID 542); note: % is set by controls: 0 for no effect and ±100 for the full control effect; nearly all actives have a fitted effect of over 35% in size
How it was run: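 Luminescent ATP read-out (CellTiter-Glo, 20 min room temperature) after 40 hr compound treatment of HUV-EC-C cells at 37 °C. Concentration-response data fitted with the standard Hill equation to give AC50; tamoxifen and doxorubicin served as positive controls.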

[11] = Cell Viability - H-4-II-E (AID 543); note: % is set by controls: 0 for no effect and ±100 for the full control effect; nearly all actives have a fitted effect of over 35% in size
How it was run: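 qHTS, rat hepatoma H-4-II-E, 1500 cells/well; 40 hr compound exposure, 37 °C; CellTiter-Glo ATP luminescence after 20 min RT; AC50 by standard Hill fit.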

[12] = Cell Viability - SH-SY5Y (AID 544);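 note: 0% = DMSO alone and -100% = 100 µM tamoxifen; nearly all actives have a fitted effect of over 55% in size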
How it was run: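 SH-SY5Y, 1500 cells/well, 5 hr pre-incubation 37 °C; cpd 40 hr 37 °C; CellTiter-Glo 20 min RT; luminescence (ATP) read. qHTS concentration-response, Hill fit → AC50. Tamoxifen, doxorubicin as positive controls.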

[13] = Cell Viability - Renal Proximal Tubule (AID 545);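 note: 0% = DMSO only and -100% = 100 µM tamoxifen; nearly all actives have a fitted effect of over 40% in size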
How it was run: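 Primary rat renal proximal tubule cells (1000/well) were treated with compounds for 40 hr at 37 °C in complete medium. Intracellular ATP was measured by CellTiter-Glo luminescence, and AC50 values came from Hill-equation fits of concentration-response data.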

[14] = Cell Viability - Mesenchymal (AID 546);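 note: cells exposed to compound for 40 hours before reading; 0% = DMSO only and -100% = 100 µM tamoxifen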
How it was run: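 CellTiter-Glo luminescence (intracellular ATP, 20 min room temperature) after 40 hr compound exposure at 37 °C of 1000 glomerulus-derived human kidney mesenchymal cells/well; AC50 values obtained by fitting qHTS concentration-response data to the Hill equation.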

[15] = Cellular Toxicity (caspase-3) HepG2 (AID 654);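 note: cells exposed to compound for 16 hours before reading; 0% = DMSO alone and 100% = caspase signal from 100 µM tamoxifen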
How it was run: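 Luminescent Caspase-Glo 3/7 readout after 16 hr compound exposure of human hepatocellular carcinoma HepG2 cells at 37 °C; qHTS concentration-response, normalized DMSO = 0%, 100 uM tamoxifen = 100%; AC50 by standard Hill equation.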

[16] = Cellular Toxicity (caspase-3) Jurkat (AID 655);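 note: cells exposed to compound for 16 h at 37 °C before reading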
How it was run: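 Jurkat cells (5000/well) in complete medium were treated with compounds for 16 hr at 37 °C, then Caspase-Glo 3/7 luminescence was read after 20 min at room temperature. Data normalized to DMSO (basal) and 100 uM tamoxifen (100%); AC50 from Hill fit.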

[17] = Cellular Toxicity (caspase-3) HUV-EC-C (AID 656);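 note: 0% = DMSO basal and 100% = 100 µM tamoxifen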
How it was run: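 HUV-EC-C endothelial cells, 1000/well, were pre-incubated 5 hr at 37°C, then exposed to compounds for 16 hr at 37°C. Caspase-Glo 3/7 luminescence was read after 20 min at room temperature. AC50 came from Hill fits, normalized to DMSO and 100 uM tamoxifen.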

[18] = Cellular Toxicity (caspase-3) SHSY5Y (AID 657)
How it was run: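 SH-SY5Y human neuroblastoma cells (1500/well) were treated with compounds for 16 h at 37 °C, then Caspase-Glo 3/7 luminescence was read after 1 h at room temperature. Data normalized to DMSO and 10 uM staurosporine; AC50 from Hill fits.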

[19] = Cellular Toxicity (caspase-3) BJ (AID 658);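 note: 0% = DMSO basal and 100% = 10 µM staurosporine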
How it was run: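 Caspase-Glo 3/7 luminescence, read 1 hr after reagent at room temperature, in normal BJ fibroblasts exposed 16 hours at 37 °C. AC50 values from Hill-equation concentration-response, scaled between DMSO basal and 10 uM staurosporine as 100%.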

[20] = Cellular Toxicity (caspase-3) MRC-5 (AID 659);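 note: 0% = DMSO basal and 100% = 10 µM staurosporine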
How it was run: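 Luminescent Caspase-Glo 3/7 read-out (1 h, room temperature) after a 16 h, 37 °C compound exposure of MRC-5 lung fibroblasts at 1500 cells/well. Concentration-response AC50 from Hill equation; 0% DMSO, 100% 10 uM staurosporine.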

[21] = Cellular Toxicity (caspase-3) Mesangial (AID 660);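 note: combined caspase 3 and 7 activity read by Caspase-Glo luminescence; cells exposed to compound for 16 h before the caspase read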
How it was run: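 Luminescent Caspase-Glo 3/7 readout (aminoluciferin substrate cleavage, 20 min RT) after 16 h compound exposure at 37 °C of normal human mesangial cells. Signal increase normalized between DMSO basal and 100 uM tamoxifen; Hill-equation AC50.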

[22] = Cellular Toxicity (caspase-3) SK-N-SH (AID 661);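 note: 0% = DMSO basal and 100% = 10 µM staurosporine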
How it was run: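 Luminescent Caspase-Glo 3/7 read-out after 16 hr compound exposure of SK-N-SH neuroblastoma cells at 37 °C. Signal increase normalized to DMSO (basal) and 10 uM staurosporine (100%); AC50 from Hill equation fits of qHTS concentration-response data.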

[23] = Cellular Toxicity (caspase-3) H-4-II-E (AID 663);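 note: cells exposed to compound for 16 hr before readout; 0% = DMSO basal and 100% = 100 µM tamoxifen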
How it was run: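 Caspase 3/7 activation measured by luminescent aminoluciferin substrate cleavage after 16 hr compound treatment of H-4-II-E cells in complete medium. Increase normalized between DMSO (basal) and 100 uM tamoxifen (100%); Hill-equation AC50 from concentration-response.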

[24] = Cellular Toxicity (caspase-3) N2a (AID 665);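 note: compound exposure lasted 16 h at 37 °C before readout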
How it was run: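 Luminescent Caspase-Glo 3/7 readout in N2a mouse neuroblastoma cells after 16 h compound exposure at 37 °C. Signal scaled to DMSO (basal) and 10 uM staurosporine (100%). Concentration-response fitted with Hill equation for AC50.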

COC(=O)c1ccccc1C(=O)OC
inactive: Potency [1] > 92 µM | Potency [2] > 92 µM | Potency [3] > 92 µM | Potency [4] > 92 µM | Potency [5] > 92 µM | Potency [6] > 92 µM | outcome [7] | activity change, negative = cytotoxicity [8] 4.28% | activity change, negative = cytotoxicity [9] 2.58% | outcome [10] | outcome [11] | outcome [12] | outcome [13] | outcome [14] | outcome [15] | outcome [16] | outcome [17] | outcome [18] | outcome [19] | outcome [20] | outcome [21] | outcome [22] | outcome [23] | outcome [24]
